High-throughput results (PubChem)
Rows were chosen to be rich in hits. Some 4.1% of all compounds tested hit in one or more screens of this group.
hgDAF12 agonist – H. glycines DAF-12 receptor agonists, primary screen, cell-based, luminescence, HEK293, GAL4 fusion, UAS-luciferase; HEK293 GAL4-hgDAF12 UAS-luciferase reporter, agonist luminescence; normalized to butyrate control; hit rate 1.8% among 370,000; activation, % at 6.8 µM;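 active = activation above a cutoff set at the mean of all screened compounds plus 3 SD, cut at about 10% in these data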;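 note: 0% = DMSO wells and 100% = sodium butyrate wells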
DAX1 inh-1 – DAX1 (NR0B1) inhibitors on StAR promoter, primary screen, cell-based, luminescence, SF-1 (NR5A1), full-length DAX-1; HEK293T StAR-luciferase reporter, SF-1/DAX-1 repression relief; inhibition, % at 6.8 µM; hit rate 1.1% among 370,000;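 active = inhibition above the mean over all tested compounds plus 3 SD, cut at about 3.6% in these data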;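 note: 0% = DAX-1 cells with DMSO and 100% = cells lacking DAX-1 with DMSO; higher inhibition means more luminescence from relief of DAX-1 repression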
hcDAF12 agonist – H. contortus DAF-12 nuclear receptor activators, primary screen, cell-based, luminescence, HEK293, lit1-tk-luc reporter. hit rate 1.4% among 370,000. AID 652067, 2013. activation, % at 6.8 µM. HEK293 hcDAF-12 lit1-tk-luc reporter; 0% DMSO, 100% Δ7-dafachronic acid;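 active = activation above the mean of all tested compounds plus 3 SD, cut at about 5.5% in these data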;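 note: 100% = response to 3 µM Δ7-dafachronic acid high control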
ssDAF-12 act – S. stercoralis DAF-12 nuclear receptor activators, primary screen, cell-based, luminescence, HEK293, GRIP1 co-expression, lit1-tk-luc. Nuclear hormone receptor DAF-12 (Strongyloides stercoralis). HEK293 ssDAF-12/GRIP1 lit1-tk-luc reporter; % of 3 µM dafachronic acid response. activation, % at 6.8 µM. hit rate 1% among 370,000;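 active = activation above the mean over all tested compounds plus 3 SD, cut at about 0.9% in these data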;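 note: 0% = DMSO-only wells and 100% = 3 µM delta7-dafachronic acid wells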
DAX1 inh-2 – DAX1 (NR0B1) inhibitors, primary screen, cell-based, HEK293, Gal4-DAX1, luciferase luminescence; hit rate 0.99% among 340,000; AID 504766, 2011; inhibition, % at 6.75 µM; HEK293 Gal4-DAX1 luciferase reporter;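 active = inhibition above the mean over all tested compounds plus 3 SD, cut at about 4.2% in these data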;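 note: 0% = DAX1-transfected cells with DMSO and 100% = empty-vector control cells with DMSO; inhibition shows as a rise in luminescence from relieved DAX1 repression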
Target sequence (P51843 207-470 limits assumed): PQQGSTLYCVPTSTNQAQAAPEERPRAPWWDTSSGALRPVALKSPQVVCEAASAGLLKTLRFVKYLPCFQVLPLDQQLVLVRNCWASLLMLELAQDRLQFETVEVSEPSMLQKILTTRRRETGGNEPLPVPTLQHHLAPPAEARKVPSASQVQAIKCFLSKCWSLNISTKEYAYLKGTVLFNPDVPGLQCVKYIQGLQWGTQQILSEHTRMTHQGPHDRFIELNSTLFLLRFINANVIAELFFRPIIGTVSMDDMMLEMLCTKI
LXR ag – LXR agonists, Gal4 luciferase reporter, confirmation, counter-screen for hcDAF-12 agonist project, cell-based, luminescence, HEK293, H. contortus campaign; shares compounds with hcDAF12 agonist; HEK293 Gal4-LXR tk-luc reporter, 24 h; normalized: DMSO 0%, positive control 100%; activation, % at 6.8 µM; 3,400 tested, under 10 active; AID 743027, 2013;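 active = mean percent activation of the reporter above a cutoff set as the average over tested compounds plus their standard deviation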
Target sequence (P55055 whole entry, looked up, the tested form may be a part): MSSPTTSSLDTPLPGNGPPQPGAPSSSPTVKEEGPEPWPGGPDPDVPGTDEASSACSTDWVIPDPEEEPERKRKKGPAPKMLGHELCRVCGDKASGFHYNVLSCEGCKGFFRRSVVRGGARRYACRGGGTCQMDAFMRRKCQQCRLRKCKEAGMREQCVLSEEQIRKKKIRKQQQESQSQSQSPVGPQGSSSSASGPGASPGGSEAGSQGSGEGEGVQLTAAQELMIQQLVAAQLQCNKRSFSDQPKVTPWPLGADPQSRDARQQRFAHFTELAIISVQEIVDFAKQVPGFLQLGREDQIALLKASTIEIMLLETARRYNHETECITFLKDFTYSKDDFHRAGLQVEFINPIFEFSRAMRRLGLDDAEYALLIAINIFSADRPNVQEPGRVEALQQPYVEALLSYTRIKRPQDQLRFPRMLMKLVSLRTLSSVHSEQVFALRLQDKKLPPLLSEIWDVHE
hcDAF12 conf – H. contortus DAF-12 receptor agonists, confirmation, cell-based, luminescence, HEK293, lit1-tk-luc, triplicate; shares compounds with hcDAF12 agonist; HEK293 hcDAF-12 lit1-tk-luc reporter; % of Δ7-dafachronic acid response; activation, % at 6.8 µM; hit rate 61% among 3,400; AID 743032, 2013;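 active = mean activation across triplicate tests above the threshold derived from the earlier primary screen, cut at about 5.5% in these data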;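 note: 0% = DMSO only wells and 100% = 3 µM Δ7-dafachronic acid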
An asterisk follows results filed as active; nt = no result shown.

SMILES	hgDAF12 agonist	DAX1 inh-1	hcDAF12 agonist	ssDAF-12 act	DAX1 inh-2	LXR ag	hcDAF12 conf
O=[N+]([O-])c1ccc(NCc2ccccc2N2CCC(CO)CC2)nc1	0.1	0.5	-1.6	-1.0	1.7	nt	nt
CC(C)CSc1nnc(N)s1	0.4	1.3	-1.2	-0.6	2.6	nt	nt
Cc1ccc(NC(=O)c2sc(N)nc2C)cc1	11.2*	0.5	6.9*	0.3	1.0	0.8	5.2
Nc1n[nH]c2cc(=O)n(-c3cccc(C(F)(F)F)c3)nc12	-1.4	0.1	2.0	-1.6	-1.8	nt	nt
CCOC(=O)N1CCN(C(=O)c2cc3c(=O)n4cccc(C)c4nc3s2)CC1	1.8	0.1	7.4*	-0.4	2.2	-0.4	3.4
CN1C(=O)C2(N=c3ccccc3=N2)c2ccccc21	nt	nt	nt	nt	-0.9	nt	nt
Cc1c(NC(=O)c2nn3c(C(F)(F)F)cc(-c4ccccc4)nc3c2Cl)c(=O)n(-c2ccccc2)n1C	2.5	-0.1	6.8*	-1.2	-1.3	-0.3	-0.6
CCN(c1cccc(C)c1)c1nc2ccsc2c(=O)s1	-0.5	0.1	-0.5	-0.8	-0.5	nt	nt
COc1ccccc1Cc1c(C(C)(C)C)nc2ccc(C)cn12	7.1	0.4	6.6*	0.8	nt	-0.1	4.0
Cc1nn(C)c(Cl)c1S(=O)(=O)N1CCC(CO)(CCc2ccccc2)CC1	-1.2	-0.2	-2.0	-1.2	-0.4	nt	nt
CCOC(=O)c1nn(-c2ccccc2)cc1O	0.2	1.0	1.1	-0.7	0.6	nt	nt
O=c1c(=NNc2ccccc2Cl)c(=O)c2ccccc12	4.1	0.1	7.9*	-0.2	3.4	1.6	23.7*
Nc1c(C(=O)C2CC2)sc2nc(-c3ccccc3)cc(C(F)(F)F)c12	-0.6	-0.5	1.1	-1.1	0.2	nt	nt
Cc1cc(C)cc(NC(=O)OC2CC3CC2[C@H]2CCCCN2[C@H]3C)c1 (stereo not given in full)	0.3	0.2	-1.8	-0.4	nt	nt	nt
C[C@@H]1CN([C@H](C)CO)C(=O)c2cc(NC(=O)Nc3ccccc3)ccc2O[C@@H](C)CCCCO[C@H]1CN(C)S(C)(=O)=O	-4.3	0.3	-1.3	-1.4	nt	nt	nt
c1ccc(-c2noc(-c3ccccc3-c3ccccc3)n2)cc1	-0.4	-0.2	-0.8	-0.9	-0.1	nt	nt
CCSc1ncnc2c1oc1ccccc12	-0.6	0.0	-1.5	-1.2	0.8	nt	nt
Cc1sc2nc(SCC(=O)c3ccc(O)c(O)c3)n(C)c(=O)c2c1C	3.6	-0.6	-2.2	-0.9	nt	nt	nt
Oc1c(Cl)cc(Cl)cc1C=Nc1cc(C(F)(F)F)ccc1N1CCc2ccccc2C1	20.3*	3.4	20.7*	3.2*	1.9	1.9	16.3*
C=CCn1c(C)nnc1SCC(=O)Nc1nc(C)c(C(=O)N(C)C)s1	2.8	0.2	7.3*	-0.8	1.8	-0.1	1.1
C(=N\NC1=Nc2cccc3cccc1c23)/c1ccccn1	10.1	3.5	8.6*	0.5	5.3*	0.6	10.3*
COc1ccc(/C=N/NC(=O)OC(C)(C)C)cc1OC	1.4	0.0	3.0	-0.7	1.8	nt	nt
Cc1cccn2cc(-c3c[nH]c4ccccc34)nc12	12.5*	3.2	6.9*	0.9*	4.8*	0.6	10.0*
Cc1ccc(/C=C/C(=O)C2C(=O)c3ccccc3C2=O)cc1	7.8	2.3	8.7*	0.0	-1.6	0.9	11.6*
O=[N+]([O-])c1ccccc1/C=C/C=Nn1c(-c2ccc(F)cc2)n[nH]c1=S	3.2	-0.3	6.6*	0.1	nt	-0.2	5.1
SMILES	hgDAF12 agonist	DAX1 inh-1	hcDAF12 agonist	ssDAF-12 act	DAX1 inh-2	LXR ag	hcDAF12 conf
COCCNC(=O)c1cc2c(-c3ccccc3F)nn(C)c2s1	-2.5	-0.7	-0.9	-0.4	0.0	nt	nt
COc1ccc(NC(=O)COC(=O)c2cc(OC)c(OC)c(OC)c2)c([N+](=O)[O-])c1	0.5	-0.2	0.1	-0.5	-0.6	nt	nt
Nc1c(Br)cc2oc(-c3ccccc3)nc2c1Br	7.5	2.0	7.4*	1.1*	5.0*	1.2	16.9*
Cc1cccc(/C(N)=N/OC(=O)c2cccc3ccccc23)c1	4.8	2.5	7.0*	0.9*	2.1	0.3	6.3*
C=CCN1CCN(C(=O)c2oc3ccccc3c2C)CC1	0.4	0.5	7.5*	-0.8	-0.1	-0.2	1.8
Cc1ccccc1Nc1n[nH]c(C)c1[N+](=O)[O-]	2.4	0.5	9.0*	0.1	-0.8	0.1	4.5
CCCC(=O)OC[C@H]1CN(C2CCCC2)S(=O)(=O)c2c(Oc3ccc(C(C)(C)C)cc3)cccc2O1	-0.9	-0.1	0.4	-0.9	nt	nt	nt
CN(CCc1ccccn1)C(=O)c1cc2ccccn2n1	-1.2	0.5	-0.6	-0.5	nt	nt	nt
CC(C)NC(=O)CN1CCN(C(=O)c2ccc3oc(CCCc4ccccc4)nc3c2)CC1	0.1	-0.3	0.2	-0.7	-0.4	nt	nt
Cn1nc(NC(=O)C(F)(F)F)c2nccnc21	-2.2	-1.1	2.4	-0.3	1.2	nt	nt
N#CC1(Nc2ccc3ccccc3c2)CCCC1	9.1	4.1*	6.9*	0.3	2.8	0.2	7.0*
CC(=O)Nc1ccc2nc(NC(=O)c3ccco3)sc2c1	10.3	2.5	6.7*	-0.3	1.7	1.1	10.0*
N#C/C(=C(/O)CN1CCCC1)c1nc(-c2ccccc2)cs1	11.6*	2.6	8.8*	0.8	5.3*	0.5	4.9
O=C(Nc1nccc(-c2cccs2)n1)c1cccs1	6.6	0.3	7.1*	0.5	2.6	0.3	6.8*
CCc1ccc(-c2csc(NC(=O)C3CCCO3)c2C(=O)OC(C)C)cc1 (stereo not given)	-1.7	-0.8	-1.0	-1.2	0.7	nt	nt
C/C(=N\NC(=O)c1ccccc1O)c1cccc(NC(=O)c2ccccc2)c1	9.1	-0.1	7.0*	1.3*	2.7	-0.1	5.5
COc1ccc2c(c1C(=O)/C=C/c1ccccc1)OC(C)(C)C=C2	1.0	nt	-2.5	-1.4	nt	nt	nt
C/C(CC(=O)Nc1ccccn1)=N\NC(=O)c1ccc2ccccc2c1	3.2	0.4	0.9	-1.2	0.2	nt	nt
CC1(c2nnnn2-c2ccc3ccccc3c2)CSCC(=O)N1C1CC1 (stereo not given)	3.3	-0.3	-1.8	-0.7	nt	nt	nt
